The record followed here is PubChem BioAssay (EPA / NIEHS).

Inconclusive results are not listed. Activity calls are given as the source filed them. How the source made its calls: active means hit-call score of the fitted dose curve at least 0.9, where 1 is the maximum; inconclusive means response in the unintended direction; inactive means score below 0.9.

Usually AC50 stands for the concentration at which the activity in the assay is half-maximal.

Chain of human Adrenergic, Beta 3 Receptor (Adrb3), ADRB3 (gene 155) (P13945 whole entry, looked up): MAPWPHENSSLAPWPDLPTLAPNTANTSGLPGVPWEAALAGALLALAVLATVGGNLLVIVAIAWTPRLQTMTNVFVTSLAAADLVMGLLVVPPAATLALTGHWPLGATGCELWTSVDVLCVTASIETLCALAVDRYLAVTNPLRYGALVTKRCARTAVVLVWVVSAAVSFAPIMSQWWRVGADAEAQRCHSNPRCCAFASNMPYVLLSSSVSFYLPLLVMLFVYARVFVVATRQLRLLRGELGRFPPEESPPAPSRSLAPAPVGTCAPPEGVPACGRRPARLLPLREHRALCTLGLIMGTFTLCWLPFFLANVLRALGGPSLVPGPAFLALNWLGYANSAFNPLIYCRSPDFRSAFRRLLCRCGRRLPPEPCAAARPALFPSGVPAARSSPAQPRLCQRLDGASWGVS
Chain of human Histamine 1 Receptor (H1), HRH1 (gene 3269) (P35367 whole entry, looked up): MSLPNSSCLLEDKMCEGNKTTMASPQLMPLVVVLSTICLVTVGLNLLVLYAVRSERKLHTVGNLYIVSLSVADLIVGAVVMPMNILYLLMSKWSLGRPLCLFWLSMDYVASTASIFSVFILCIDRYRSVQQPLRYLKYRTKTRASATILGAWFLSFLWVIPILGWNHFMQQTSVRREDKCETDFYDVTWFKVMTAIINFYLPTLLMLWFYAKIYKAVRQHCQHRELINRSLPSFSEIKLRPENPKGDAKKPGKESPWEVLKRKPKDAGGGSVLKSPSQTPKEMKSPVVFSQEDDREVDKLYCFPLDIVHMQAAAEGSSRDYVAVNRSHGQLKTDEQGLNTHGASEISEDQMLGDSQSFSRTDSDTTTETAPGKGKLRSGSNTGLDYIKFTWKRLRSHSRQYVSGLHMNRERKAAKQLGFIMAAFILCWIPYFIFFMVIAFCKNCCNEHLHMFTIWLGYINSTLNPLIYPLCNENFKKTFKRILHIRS
Chain of human Dopamine Receptor D2 (DRD2), DRD2 (gene 1813) (P14416 whole entry, looked up): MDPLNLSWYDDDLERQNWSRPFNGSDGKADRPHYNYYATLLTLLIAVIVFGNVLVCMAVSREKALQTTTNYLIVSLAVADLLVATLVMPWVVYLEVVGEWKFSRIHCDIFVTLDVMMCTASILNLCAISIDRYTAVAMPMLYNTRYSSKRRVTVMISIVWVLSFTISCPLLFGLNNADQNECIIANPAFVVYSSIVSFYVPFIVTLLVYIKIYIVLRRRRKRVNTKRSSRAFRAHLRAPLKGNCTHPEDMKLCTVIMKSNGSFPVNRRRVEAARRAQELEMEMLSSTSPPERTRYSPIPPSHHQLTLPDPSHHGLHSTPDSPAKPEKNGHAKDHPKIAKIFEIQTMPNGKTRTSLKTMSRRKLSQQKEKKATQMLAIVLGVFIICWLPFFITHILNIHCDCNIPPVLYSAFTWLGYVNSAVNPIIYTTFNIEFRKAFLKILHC
Chain of Beta-2 adrenergic receptor (Homo sapiens) (P07550 whole entry, looked up): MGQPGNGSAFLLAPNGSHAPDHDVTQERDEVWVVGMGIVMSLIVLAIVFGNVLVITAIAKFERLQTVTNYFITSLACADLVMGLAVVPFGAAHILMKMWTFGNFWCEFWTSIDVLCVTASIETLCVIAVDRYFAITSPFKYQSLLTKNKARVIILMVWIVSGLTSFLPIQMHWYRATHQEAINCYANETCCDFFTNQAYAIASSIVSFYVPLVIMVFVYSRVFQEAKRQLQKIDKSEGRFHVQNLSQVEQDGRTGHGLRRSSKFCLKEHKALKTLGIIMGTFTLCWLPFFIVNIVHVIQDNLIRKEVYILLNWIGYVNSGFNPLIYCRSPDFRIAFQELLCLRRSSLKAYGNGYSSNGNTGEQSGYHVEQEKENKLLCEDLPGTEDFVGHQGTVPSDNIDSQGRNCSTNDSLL
Chain of human Adrenergic, Alpha 2c Receptor (Adra2C), ADRA2C (gene 152) (P18825 whole entry, looked up): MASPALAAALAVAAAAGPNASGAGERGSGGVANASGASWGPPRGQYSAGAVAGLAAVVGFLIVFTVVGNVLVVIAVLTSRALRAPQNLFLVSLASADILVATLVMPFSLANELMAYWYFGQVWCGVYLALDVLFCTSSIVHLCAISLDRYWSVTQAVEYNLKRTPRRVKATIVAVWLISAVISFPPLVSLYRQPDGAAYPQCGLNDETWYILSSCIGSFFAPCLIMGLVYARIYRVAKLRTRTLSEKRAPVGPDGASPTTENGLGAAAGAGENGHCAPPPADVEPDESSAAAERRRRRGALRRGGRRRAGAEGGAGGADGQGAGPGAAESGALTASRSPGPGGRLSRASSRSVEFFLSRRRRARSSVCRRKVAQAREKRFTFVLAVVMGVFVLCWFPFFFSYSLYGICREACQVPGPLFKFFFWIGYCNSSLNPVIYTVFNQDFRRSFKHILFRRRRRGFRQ
Chain of D(1A) dopamine receptor (Homo sapiens) (P21728 whole entry, looked up): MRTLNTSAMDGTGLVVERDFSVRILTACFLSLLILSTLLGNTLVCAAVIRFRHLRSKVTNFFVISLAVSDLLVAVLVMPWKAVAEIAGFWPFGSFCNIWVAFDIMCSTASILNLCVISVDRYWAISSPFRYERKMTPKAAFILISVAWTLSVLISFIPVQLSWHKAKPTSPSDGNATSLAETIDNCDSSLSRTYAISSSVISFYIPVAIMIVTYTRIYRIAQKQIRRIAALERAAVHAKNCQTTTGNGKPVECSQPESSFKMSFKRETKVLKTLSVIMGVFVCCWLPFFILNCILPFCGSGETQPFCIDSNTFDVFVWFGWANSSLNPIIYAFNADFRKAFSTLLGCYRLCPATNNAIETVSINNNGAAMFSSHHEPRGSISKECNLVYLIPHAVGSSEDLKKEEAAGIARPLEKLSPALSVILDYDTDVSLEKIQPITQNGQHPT
Chain of human Dopamine Receptor D4.4 (DRD4.4), DRD4 (gene 1815) (P21917 whole entry, looked up): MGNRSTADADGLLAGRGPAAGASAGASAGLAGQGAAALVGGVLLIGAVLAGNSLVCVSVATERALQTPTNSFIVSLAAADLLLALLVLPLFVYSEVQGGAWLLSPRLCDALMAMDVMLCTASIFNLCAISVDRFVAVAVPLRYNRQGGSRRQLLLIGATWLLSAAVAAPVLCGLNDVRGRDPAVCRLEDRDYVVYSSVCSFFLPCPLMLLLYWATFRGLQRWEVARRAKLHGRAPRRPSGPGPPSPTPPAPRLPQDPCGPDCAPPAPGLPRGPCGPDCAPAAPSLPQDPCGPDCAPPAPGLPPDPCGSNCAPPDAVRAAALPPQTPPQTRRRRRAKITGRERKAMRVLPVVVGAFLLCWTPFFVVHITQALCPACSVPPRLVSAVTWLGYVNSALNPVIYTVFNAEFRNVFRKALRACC

The target in one experiment is human Adrenergic, Alpha 2c Receptor (Adra2C), ADRA2C (gene 152) (UniProt P18825). Nature of the experiment: NVS_GPCR_hAdra2C: NovaScreen (NVS) G Protein-Coupled Receptor Assay for human Adrenergic, Alpha 2c Receptor (Adra2C) (AID 2283259). In outline:
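Screened first in duplicate at 25 uM, with actives then run as concentration series. Membranes from Sf9 cells were exposed for 1 h, and displacement of radioligand was counted after filtration, using DMSO as baseline.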
For `CCCCC(CC)COC(=O)CC(C(=O)OCC(CC)CCCC)S(=O)(=O)O` (stereo unspecified), the AC50 is 7.47 µM (active).
Turning to `CCOC(=O)CCC(=O)OCC`, the result was inactive.
On the same count and under the same terms, the same measure for `Oc1ccc2c(c1)OC[C@@H](N1CCC(O)(c3ccc(F)cc3)CC1)[C@H]2O`: “inactive”.
As for `NC(=O)Cn1c(=O)cc(CCN2CCN(c3nccc4sccc34)CC2)c2ccc(F)cc21`, the AC50 is 0.666 µM (active).
Consider `CNC(=O)[C@H]1O[C@@H](n2cnc3c(NCc4cc(Cl)ccc4OCc4cc(C)no4)ncnc32)[C@H](O)[C@@H]1N`, for which the outcome was inactive.
`COc1cc(S(=O)(=O)O)c(C)cc1N=Nc1c(O)ccc2cc(S(=O)(=O)O)ccc12`: the AC50 is 13.9 µM (active).
For the molecule `CN1CCN(Cc2cc(-c3ccc4[nH]c(=O)oc4c3)co2)[C@@H](c2ccc(F)cc2)C1`, the AC50 is 10.5 µM (active).
Take `CC1(C)CC(N=C=O)CC(C)(CN=C=O)C1` (stereo unspecified): the result was inactive.

The target in a further experiment is Beta-2 adrenergic receptor (Homo sapiens) (UniProt P07550). In words: NVS_GPCR_hAdrb2: NovaScreen (NVS) G Protein-Coupled Receptor Assay for human Adrenergic, Beta 2 Receptor (Adrb2) (AID 2283261). An outline of the steps:
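Compounds screened in duplicate at 25 uM, then actives in concentration series. Human beta-2 receptor from CHO material, cell-free; radioligand displacement after 1 h measured by filtration and scintillation against DMSO baseline.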
Turning to `CCCCC(CC)COC(=O)CC(C(=O)OCC(CC)CCCC)S(=O)(=O)O` (stereo unspecified), the AC50 is 14.6 µM (active).
Turning to `CCOC(=O)CCC(=O)OCC`, the molecule was classed as inactive.
On the same count and under the same terms, the same measure for `Cc1cccc(C)c1O`: “inactive”; for `Oc1ccc2c(c1)OC[C@@H](N1CCC(O)(c3ccc(F)cc3)CC1)[C@H]2O`: “inactive”.
As to `NC(=O)Cn1c(=O)cc(CCN2CCN(c3nccc4sccc34)CC2)c2ccc(F)cc21`, the AC50 was 8.69 µM (active).
Take `O=C(O)Cc1ccccc1Nc1c(Cl)cccc1Cl`: the outcome was inactive.

The next experiment has as its target human Adrenergic, Beta 3 Receptor (Adrb3), ADRB3 (gene 155) (UniProt P13945). In words: NVS_GPCR_hAdrb3: NovaScreen (NVS) G Protein-Coupled Receptor Assay for human Adrenergic, Beta 3 Receptor (Adrb3) (AID 2283262). An outline of the steps: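 A cell-free filter binding assay read by scintillation counting, with displacement of a specific radioligand measured after 1 hour. The receptor source was SK-N-MC extracts (cells pretreated with isoproterenol and 8-bromo-cAMP). Compounds were first tested at 25 uM in duplicate and then in concentration series.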
Take `Cc1ccccc1Cl`: the call was inactive.
For `Oc1ccc2c(c1)OC[C@@H](N1CCC(O)(c3ccc(F)cc3)CC1)[C@H]2O`, the call was inactive.
Take `O=C(O)Cc1ccccc1Nc1c(Cl)cccc1Cl`: the outcome was inactive.

Another experiment concerns the target human Dopamine Receptor D4.4 (DRD4.4), DRD4 (gene 1815) (UniProt P21917). Nature of the experiment: NVS_GPCR_hDRD4.4: NovaScreen (NVS) G Protein-Coupled Receptor Assay for human Dopamine Receptor D4.4 (DRD4.4) (AID 2283264). The protocol: (§1) NVS_GPCR_hDRD4.4 is a biochemical, single-readout assay that uses extracted gene-proteins from CHO in a cell-free assay. Measurements were taken 1 hour after chemical dosing in a 96-well plate.NVS_GPCR_hDRD4.4 is one of one assay component(s) measured or calculated from the NVS_GPCR_hDRD4.4 assay. It is designed to make measurements of radioligand binding, a form of binding reporter, as detected with scintillation counting signals by Filter-based radiodetection technology.Data from the assay component NVS_GPCR_hDRD4.4 was analyzed into 1 assay endpoint. This assay endpoint, NVS_GPCR_hDRD4.4, was analyzed in the positive analysis fitting direction relative to DMSO as the negative control and baseline of activity. Using a type of binding reporter, loss-of-signal activity can be used to understand changes in the binding as they relate to the gene DRD4. Furthermore, this assay endpoint can be referred to as a primary readout, because the performed assay has only produced 1 assay endpoint. To generalize the intended target to other relatable targets, this assay endpoint is annotated to the gpcr intended target family, where the subfamily is rhodopsin-like receptor.
(§2) Binding assays used specific radioligands (tritiated, iodinated) with non-radioactive competitive displacement ligands in agonist or antagonist protocols (as indicated) and various reference compounds and inhibitors to titrate specific binding to receptors and transporters. Most enzyme assays (CYPs, kinases, phosphatases, proteases, HDACs) used recombinant protein and specific substrates (fluorescence mostly, some colorimetric and radioactive) and inhibitors, followed by a biochemical separation of substrate and product. All assays for the biochemical HTS were initially run in duplicate at a single concentration (10 uM for CYP450 assays and 25 uM for all others). […] Each assay was run with positive and negative controls, and concurrent controls on every plate. The follow-up (secondary) screen tested active chemical-pairs in concentration series, as well as a few additional assays not tested in the primary screen, some selected negative inactives, and several cases re-run in the concentration series for confirmatory purposes.
`CCCCC(CC)COC(=O)CC(C(=O)OCC(CC)CCCC)S(=O)(=O)O` (stereo unspecified): the AC50 is 10.5 µM (active).
For the molecule `CCOC(=O)CCC(=O)OCC`, the outcome was inactive.
Same read-out and setting: the same measure for `Nc1nc(N)c2nc(CNc3ccc(C(=O)N[C@@H](CCC(=O)O)C(=O)O)cc3)cnc2n1`: “inactive”.
Still for that read-out and setting: the same measure for `CCc1c(C(=O)NN2CCCCC2)nn(-c2ccc(Cl)cc2Cl)c1-c1ccc(Br)cc1`: “inactive”.
On to `NC(=O)Cn1c(=O)cc(CCN2CCN(c3nccc4sccc34)CC2)c2ccc(F)cc21`, for which the AC50 was 0.023 µM (active).
Turning to `COc1cc(S(=O)(=O)O)c(C)cc1N=Nc1c(O)ccc2cc(S(=O)(=O)O)ccc12`, the AC50 is 38.7 µM (active).
Same read-out and setting: the figure for `CN1CCN(Cc2cc(-c3ccc4[nH]c(=O)oc4c3)co2)[C@@H](c2ccc(F)cc2)C1` is 14.2 µM (active).
`O=c1c(O)c(-c2ccc(O)c(O)c2)oc2cc(O)cc(O)c12`: the call was inactive.

The target in another experiment is human Dopamine Receptor D2 (DRD2), DRD2 (gene 1813) (UniProt P14416). Nature of the experiment: NVS_GPCR_hDRD2s: NovaScreen (NVS) G Protein-Coupled Receptor Assay for human Dopamine Receptor D2 (DRD2) (AID 2283266). In outline:
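Test compound (25 uM, duplicate in the primary screen; concentration series at follow-up) competed with radioligand for human DRD2 in CHO-derived membrane protein. Filter-based scintillation counting was done 1.5 hours after dosing, with loss of signal analysed against DMSO.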
As for `CCCCC(CC)COC(=O)CC(C(=O)OCC(CC)CCCC)S(=O)(=O)O` (stereo unspecified), the AC50 was 16.5 µM (active).
Regarding `CCOC(=O)CCC(=O)OCC`, the molecule was classed as inactive.
With `Nc1nc(N)c2nc(CNc3ccc(C(=O)N[C@@H](CCC(=O)O)C(=O)O)cc3)cnc2n1`, the AC50 is 18.3 µM (active).
Consider `Oc1ccc2c(c1)OC[C@@H](N1CCC(O)(c3ccc(F)cc3)CC1)[C@H]2O`, for which the outcome was inactive.
The same measure, in the same setting: the same measure for `Cc1nc(-c2ccc3c(c2)CCN(CCC2CCC(NC(=O)/C=C/c4ccc(F)cc4)CC2)CC3)no1` (stereo unspecified): “inactive”.
Regarding `NC(=O)Cn1c(=O)cc(CCN2CCN(c3nccc4sccc34)CC2)c2ccc(F)cc21`, the AC50 is 0.926 µM (active).
The same measure, in the same setting: the same measure for `COc1cc(S(=O)(=O)O)c(C)cc1N=Nc1c(O)ccc2cc(S(=O)(=O)O)ccc12`: 11.4 µM (active).
Regarding `CN1CCN(Cc2cc(-c3ccc4[nH]c(=O)oc4c3)co2)[C@@H](c2ccc(F)cc2)C1`, the molecule was called inactive.

Another experiment has as its target human Histamine 1 Receptor (H1), HRH1 (gene 3269) (UniProt P35367). In words: NVS_GPCR_hH1: NovaScreen (NVS) G Protein-Coupled Receptor Assay for human Histamine 1 Receptor (H1) (AID 2283268). Here is the method:
as §1, with “NVS_GPCR_hH1” for “NVS_GPCR_hDRD4.4”, “gene-proteins” for “gene-proteins from CHO”, “plate.NVS_GPCR_hH1” for “plate.NVS_GPCR_hDRD4.4”, “NVS_GPCR_hH1,” for “NVS_GPCR_hDRD4.4,”, “HRH1.” for “DRD4.”
as §2, with “The follow-up (secondary) screen tested active chemical-pairs in concentration series, as well as a few additional assays not tested in the primary screen, some selected negative inactives, and several cases re-run in the concentration series for confirmatory purposes.” left out
Turning to `CCCCC(CC)COC(=O)CC(C(=O)OCC(CC)CCCC)S(=O)(=O)O` (stereo unspecified), the AC50 was 35.5 µM (active).
With `CCOC(=O)CCC(=O)OCC`, the call was inactive.
With `NC(=O)Cn1c(=O)cc(CCN2CCN(c3nccc4sccc34)CC2)c2ccc(F)cc21`, the AC50 was 0.199 µM (active).

The next experiment concerns the target D(1A) dopamine receptor (Homo sapiens) (UniProt P21728). Nature of the experiment: NVS_GPCR_hDRD1: NovaScreen (NVS) G Protein-Coupled Receptor Assay for human Dopamine Receptor D1 (DRD1) (AID 2283269). In outline:
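Extracted HEK293 DRD1 is incubated 1 h with compound and a tritiated or iodinated radioligand, then filtered and counted. Screening runs 25 uM in duplicate with on-plate positive and negative controls.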
Turning to `CCCCC(CC)COC(=O)CC(C(=O)OCC(CC)CCCC)S(=O)(=O)O` (stereo unspecified), the AC50 was 7.29 µM (active).
Consider `COc1ccc(S(=O)(=O)N2C(=O)[C@@](c3ccccc3OC)(N3C[C@H](O)C[C@H]3C(=O)N(C)C)c3cc(Cl)ccc32)c(OC)c1`, for which the result was inactive.
Regarding `O=C(N[C@@H](Cc1ccccc1)[C@@H](O)C(=O)N1C[C@@H](O)[C@@H](O)C1)c1cc2cc(Cl)ccc2[nH]1`, the call was inactive.
Take `Nc1nc(N)c2nc(CNc3ccc(C(=O)N[C@@H](CCC(=O)O)C(=O)O)cc3)cnc2n1`: the AC50 is 38.9 µM (active).
For `Oc1ccc2c(c1)OC[C@@H](N1CCC(O)(c3ccc(F)cc3)CC1)[C@H]2O`, the result was inactive.
Take `NC(=O)Cn1c(=O)cc(CCN2CCN(c3nccc4sccc34)CC2)c2ccc(F)cc21`: the AC50 was 0.00708 µM (active).
Regarding `COc1cc(S(=O)(=O)O)c(C)cc1N=Nc1c(O)ccc2cc(S(=O)(=O)O)ccc12`, the AC50 was 35.3 µM (active).
With `CC1=C(/C=C/C(C)=C/C=C/C(C)=C/CO)C(C)(C)CCC1`, the molecule was called inactive.
On to `CN1CCN(Cc2cc(-c3ccc4[nH]c(=O)oc4c3)co2)[C@@H](c2ccc(F)cc2)C1`, for which the half-maximal activity concentration (AC50) was 5.7 µM (active).
On to `CC1(C)CC(N=C=O)CC(C)(CN=C=O)C1` (stereo unspecified), for which the molecule was classed as inactive.
